In the supplement of paper PMC3334620:
In all, about 33,000 sequences were measured (“E-score (-0.5 to 0.5)”: median about -0.041, highest 2% from about 0.37 on). Shown is part of a subset that was picked to be rich in the highest values.

These sequences were tested against T1, Ecm22 (UniProt Q05958) (assay: PBM E-score (8-mer binding enrichment) (E-score (-0.5 to 0.5)); higher = stronger / more preferred TF binding). Details: protein concentration: 200 nM; construct: GST-full length.
T1 sequence: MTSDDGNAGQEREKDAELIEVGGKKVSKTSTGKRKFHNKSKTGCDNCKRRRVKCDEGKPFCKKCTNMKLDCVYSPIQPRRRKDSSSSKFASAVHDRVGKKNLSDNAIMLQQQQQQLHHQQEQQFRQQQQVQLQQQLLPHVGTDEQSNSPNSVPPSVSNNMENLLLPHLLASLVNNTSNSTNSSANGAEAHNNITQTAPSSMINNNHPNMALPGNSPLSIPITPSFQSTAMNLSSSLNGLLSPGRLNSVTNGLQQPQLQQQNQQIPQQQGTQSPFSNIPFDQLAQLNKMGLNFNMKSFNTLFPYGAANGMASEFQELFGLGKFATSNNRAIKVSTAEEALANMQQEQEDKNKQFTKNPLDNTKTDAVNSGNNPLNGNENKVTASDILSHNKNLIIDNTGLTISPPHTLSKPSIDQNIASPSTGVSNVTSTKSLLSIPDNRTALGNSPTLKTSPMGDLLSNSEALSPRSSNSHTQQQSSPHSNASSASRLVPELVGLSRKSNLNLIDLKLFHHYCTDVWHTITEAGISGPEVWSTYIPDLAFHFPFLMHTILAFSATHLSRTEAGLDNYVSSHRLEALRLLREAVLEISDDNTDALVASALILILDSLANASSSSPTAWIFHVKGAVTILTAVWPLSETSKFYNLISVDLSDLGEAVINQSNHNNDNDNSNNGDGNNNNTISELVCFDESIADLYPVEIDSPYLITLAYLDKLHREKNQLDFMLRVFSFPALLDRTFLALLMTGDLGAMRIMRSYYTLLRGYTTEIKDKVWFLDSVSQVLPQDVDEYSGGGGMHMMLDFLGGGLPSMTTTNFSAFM
Procedure: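 Universal 'all 10-mer' protein binding microarrays (Agilent AMADID 015681) probed with GST-tagged S. cerevisiae TFs (full-length or DBD) made by in vitro transcription/translation (PURExpress), about 100-200 nM. Bound TF was detected with fluorescent anti-GST. Each ungapped 8-mer (which stands for itself and its reverse complement) is scored by the PBM enrichment score (E-score), a modified Wilcoxon-Mann-Whitney statistic from -0.5 to +0.5, computed with the Universal PBM Analysis Suite. Scale: above 0.35 generally sequence-specific binding.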

Row | Sequence | PBM E-score
1 | ACCTACCG | -6e-05
2 | AGTCGTCA | -0.236
3 | ATCGACAG | 0.00794
4 | ACAGCACC | -0.276
5 | TACGACGA | 0.469
6 | GGAGCGAC | 0.339
7 | ACGTACGT | 0.245
8 | AAACTGTT | -0.124
9 | AAACGAAT | 0.453
10 | ATTCGTTG | 0.277
11 | CGAAACGC | 0.0992
12 | CACGAACA | 0.177
13 | ACCCCCGG | -0.189
14 | ATATACCA | 0.0649
15 | CTCGCTCA | 0.358
16 | AACGAAGA | 0.421
17 | ACGAGGTA | 0.413
18 | CGGGAACG | 0.456
19 | ACAGTTCC | -0.0566
20 | ATTTCGTA | 0.444
21 | CGATTCGC | 0.221
22 | ACGAGACG | 0.394
23 | CGTCTCAC | 0.0419
24 | CGTAAACG | 0.444
25 | CTGAACGA | 0.456

Row | Sequence | PBM E-score
26 | AGACTTAT | -0.104
27 | AGACGACG | 0.23
28 | CCAACGAA | 0.0596
29 | CAGTTTAG | -0.0933
30 | TCTTCGAA | 0.108
31 | CGTAGCGC | 0.273
32 | GAACGGAC | 0.279
33 | ATAATTAT | 0.311
34 | GCAAACGA | 0.433
35 | GGCAGGGA | -0.148
36 | CGTATTTA | 0.369
37 | AGACGACC | 0.0158
38 | CGCATACA | 0.111
39 | GTAGCAAA | 0.0111
40 | GTACGAGA | 0.482
41 | AAGAGGTC | -0.207
42 | ATAGTGAT | 0.176
43 | ACTGGGGC | -0.276
44 | CGCAACGC | 0.0974
45 | CCGGAATC | -0.169
46 | ATAACGGC | 0.146
47 | CCTCGGGC | 0.0916
48 | CCGAGGCA | 0.0444
49 | AAACCACT | -0.153
50 | GAGAGACC | -0.21

Row | Sequence | PBM E-score
51 | TCGTATCA | 0.463
52 | CATACCGC | -0.0365
53 | ACCAGGCT | -0.198
54 | GCGTTTAC | 0.227
55 | GGCGTTGA | -0.126
56 | CCCCCGAG | -0.231
57 | GGATACGA | 0.45
58 | GGCACAAA | -0.134
59 | CGTTACAA | 0.0964
60 | GCTCGTCA | 0.0115
61 | AAGCTTGT | 0.0175
62 | ACAACGAG | 0.288
63 | CCACGGAG | -0.163
64 | AAGCCATA | -0.0528
65 | GCCCAACC | 0.0862
66 | ATACGAGA | 0.484
67 | CCGCAATA | 0.0155
68 | CACGAGCA | 0.0712
69 | TTCGAGAA | 0.149
70 | CTCGTGGA | -0.0176
71 | GCGTCGAA | 0.0462
72 | CGTCGTCC | -0.054
73 | CGTATAAG | 0.466
74 | GTAAAGCA | 0.0968
75 | GCGTCGTA | 0.471

Row | Sequence | PBM E-score
76 | AACGCTTG | -0.121
77 | ACTCGTGC | 0.0518
78 | ACGGTACT | 0.0921
79 | AAGTTTGT | -0.176
80 | AAGGGCCC | -0.0372
81 | GGATACCA | -0.0853
82 | CCAGGTCC | -0.192
83 | CGTACATA | 0.414
84 | CTCGCACC | 0.31
85 | CTCTAGAA | -0.201
86 | ACCGATAT | 0.138
87 | CGACGACG | 0.127
88 | GATCCGGC | -0.0487
89 | AGAGAGAT | -0.163
90 | AGGGTTAT | -0.0839
91 | CCTCGTCG | 0.218
92 | ACTTTGTG | 0.118
93 | AGTCGTTG | 0.184
94 | CCTTTCAA | -0.203
95 | AAGGACAC | -0.168
96 | AGCGTGGG | -0.0957
97 | GCGTTGAA | 0.218
98 | ACGCTCGG | 0.21
99 | AACTGCGG | 0.0437
100 | ATACGAGG | 0.488

Row | Sequence | PBM E-score
101 | CCACCCGC | -0.0883
102 | CTGAACCC | 0.0346
103 | AAACGATA | 0.435
104 | CAGGAACC | -0.171
105 | AACCGAAA | 0.235
106 | CTGCGTTC | 0.213
107 | AGGAGCGA | 0.328
108 | GACGATCA | -0.0466
109 | CGGGACGC | -0.0663
110 | ACAAATTC | 0.0192
111 | AGAGGCTA | -0.209
112 | CGTTAAAC | 0.392
113 | GGGGACTA | -0.242
114 | GACACTCC | -0.0444
115 | CCTACGAA | 0.192
116 | CTACGAAG | 0.297
117 | GGCTACGA | 0.424
118 | AACGAATT | 0.36
119 | CCAGTTGC | -0.196
120 | AGGTCCCC | -0.33
121 | GTCCTGGA | -0.225
122 | CTGTACGA | 0.48
123 | CGTAAATC | 0.349
124 | ATGAAGGC | -0.102
125 | GGAACGCC | 0.051

Row | Sequence | PBM E-score
126 | CGAACAAA | 0.2
127 | AACGATAT | 0.408
128 | TCCGCCAA | -0.121
129 | TGTTTAAA | -0.172
130 | ACCGACAT | 0.217
131 | CGCACGTC | 0.00508
132 | AACGACTG | 0.393
133 | CAATCGTA | 0.389
134 | GGGAACCC | 0.0178
135 | ACCTAAAT | 0.112
136 | AAGATCAA | -0.0315
137 | TGTATACA | 0.0967
138 | AACGTATC | 0.127
139 | AACGATGG | 0.374
140 | CGGGTCGC | 0.187
141 | GCGAAGTA | 0.112
142 | CTGTGCCA | -0.185
143 | TCAACGAA | 0.187
144 | ACCCAGCG | -0.184
145 | GGTACCGA | 0.103
146 | GCGTATCA | 0.114
147 | CCGTTTAG | 0.433
148 | GACTTTTA | -0.222
149 | AACGACGT | 0.435
150 | GAGCGAGA | 0.377

Row | Sequence | PBM E-score
151 | ACTGTACG | 0.42
152 | AAATCGTC | 0.127
153 | CCTTACGC | 0.205
154 | TCGCTTAA | 0.394
155 | GCGGCTAA | -0.034
156 | CCTACGGA | -0.34
157 | CGTACGGA | 0.373
158 | CAGCAATG | -0.198
159 | CGCGTTCA | 0.185
160 | GTATAAAA | 0.335
161 | AGCTCAAC | -0.0198
162 | GAAAAAGC | -0.00535
163 | CGCTAACA | 0.0557
164 | CTGGCGAC | -0.209
165 | CCAAGCCC | -0.117
166 | GCGAGAGC | 0.182
167 | CGTGGATC | -0.0292
168 | ACTTTCCA | -0.205
169 | TCATACGA | 0.463
170 | GGTACGAA | 0.486
171 | CCTGTACG | 0.4
172 | CGGATACC | 0.0623
173 | CACGTATA | 0.386
174 | AGTACGGA | 0.288
